# This is a sample that favours compounds with a hit; in the whole collection about 12% have one here.
# BAZ2B block: BAZ2B (human) inhibition; Q9UIF8; AlphaScreen BAZ2B-H3K14Ac peptide displacement; Potency, µM (series often up to 114 µM), for inactives: top-dose activity change, negative = inhibition, actives largely listed as inhibitors; hit rate 4.4% among 360,000; note: % is set by controls: 0 for no effect and ±100 for the full control effect; nearly all actives have a fitted effect of over 60% in size
#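 AlphaScreen luminescence quantifies BAZ2B engagement of H3K14Ac peptide; the protein and biotinylated peptide are both at 50 nM final, buffer PBS pH 7.4 with 0.01% Tween-20, all steps at room temperature.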
# L3MBTL1 block: L3MBTL1 (human) inhibition. AlphaScreen L3MBTL1–H3K9me1 peptide binding. Potency, µM (series often up to 57.1 µM), for inactives: at the top dose activity, negative = inhibition, actives largely listed as inhibitors. hit rate 0.66% among 230,000. AID 485360; note: % is set by controls: 0 for no effect and ±100 for the full control effect; nearly all actives have a fitted effect of over 60% in size
#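 AlphaScreen proximity signal between nickel-chelate acceptor and streptavidin donor beads (final 10 ug/mL) reports binding of 50 nM L3MBTL1 to 75 nM biotin-H3 K9me1 peptide; complex incubated with compounds 30 min at room temperature; cefsulodin titration as control.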
# JMJD2A Tudor: inhibitors of human JMJD2A Tudor domain. Potency, µM (top dose mostly 114 µM), for the others: top-dose activity change, negative = inhibition, actives largely listed as inhibitors. hit rate 4.4% among 390,000. AID 504339. O75164. AlphaScreen JMJD2A-Tudor / H3K4me3 peptide binding; note: % is set by controls: 0 for no effect and ±100 for the full control effect; nearly all actives have a fitted effect of over 50% in size
# HP1b binding inh: HP1-beta chromodomain-methylated histone interaction inhibition; Potency, µM (titrated, usually from 114 µM), for the others: at the highest dose activity change, negative = inhibition, usual class: inhibitors; AID 540317; hit rate 0.56% among 390,000; AlphaScreen HP1-beta / biotin-H3K9me3 peptide binding; note: nearly all actives have a fitted effect of over 70% in size
# Target sequence (P83916 whole entry, looked up): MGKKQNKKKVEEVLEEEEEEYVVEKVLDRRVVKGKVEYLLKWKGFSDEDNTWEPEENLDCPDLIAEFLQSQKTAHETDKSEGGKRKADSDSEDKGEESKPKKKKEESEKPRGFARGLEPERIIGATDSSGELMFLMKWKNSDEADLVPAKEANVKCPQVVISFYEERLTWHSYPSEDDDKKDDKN
#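 Compound inhibition of the preformed complex between 50 nM HP1-beta and 50 nM biotinylated H3K9me3 peptide was read by AlphaScreen. Buffer was PBS pH 7.4 with 0.01% Tween-20. Incubations ran 30 min at room temperature, with 10 ug/mL donor/acceptor beads.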
# Sfp PPTase inh: inhibitors of Bacillus subtilis Sfp phosphopantetheinyl transferase. AID 1490. hit rate 3.5% among 310,000. Biochemical Sfp PPTase activity, qHTS. Q9F4F7. Potency, µM, for the others: largest response in the series, negative = inhibition, usual class: inhibitors;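 note: the enzyme is Sfp with the accession as filed and its product quenches rhodamine fluorescence; 0% = enzyme reaction without inhibitor and -100% = no enzyme wells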
#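 After 15 min at room temperature with compound, 15 nM Sfp received 5 uM rhodamine-CoA plus 12.5 uM BHQ-2-ybbR (50 mM Hepes pH 7.6, 10 mM MgCl2). Rate came from the fluorescence difference over 30 min, ex 525/em 598 nm.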
# G9a block: G9a (human) methyltransferase inhibition; hit rate 8.8% among 350,000; Potency, µM (top dose mostly 102 µM), without a hit: at the highest dose activity, negative = inhibition, hits mostly inhibitors; G9a H3K9 monomethylation, AlphaScreen, 2 h; AID 504332; note: % is set by controls: 0 for no effect and ±100 for the full control effect; nearly all actives have a fitted effect of over 75% in size
# Target sequence (Q96KQ7 913-1193 limits assumed): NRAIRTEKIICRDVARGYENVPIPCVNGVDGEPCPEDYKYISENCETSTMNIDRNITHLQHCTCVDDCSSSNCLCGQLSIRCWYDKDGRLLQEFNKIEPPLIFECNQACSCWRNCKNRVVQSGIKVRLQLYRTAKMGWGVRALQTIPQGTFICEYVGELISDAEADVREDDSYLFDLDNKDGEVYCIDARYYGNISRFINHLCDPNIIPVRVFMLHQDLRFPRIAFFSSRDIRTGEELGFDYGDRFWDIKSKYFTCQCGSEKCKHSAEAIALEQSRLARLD
#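 Step 1: enzyme (final 20 nM) with compound, 15 min RT. Step 2: substrate peptide 500 nM and SAM 20 uM, 2 h RT. Step 3: anti-H3K9me1 antibody and AlphaScreen beads, 10 min, then plate read.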
# Starred values were filed as active, the others as inactive; ? = inconclusive; · = no result given; [ ] = dose if it differs, or a comment. Calls come from the whole dose curve; as a rule, active = well fitted curve in the direction sought with a large enough effect; inconclusive = small, poorly fitted or top-dose-only effect, or another doubt; inactive = no such curve, though single readings can be large; an effect the other way counts as inactive or inconclusive. Potency is the fitted concentration of half-maximal effect.
SMILES,BAZ2B block,L3MBTL1 block,JMJD2A Tudor,HP1b binding inh,Sfp PPTase inh,G9a block
COc1cccc(NS(=O)(=O)c2ccc3c(c2)[C@H]2C=CC[C@H]2[C@@H](c2ccccc2Cl)N3)c1,0%,·,-24%,19%,·,?
CC(=O)Nc1ccc(S(=O)(=O)NNC(=S)NCC2CCCO2)cc1 (stereo not given),-27%,·,?,17%,56µM*,32µM*
Cc1cc(Oc2nc3ccccn3c(=O)c2/C=C(\C#N)c2nc3ccccc3s2)ccc1Cl,-2%,·,-18%,38%,·,10µM*
Cn1c(=O)n(C)c2cc(NS(=O)(=O)c3ccc(Cl)cc3)c(NCc3ccccc3)cc21,-24%,·,?,65%,·,16µM*
COc1ccc(NC(=O)c2ccc(-c3ccc(C)c4ccccc34)o2)cc1,20%,-15%,-26%,3%,?,40µM*
COc1ccccc1OCCC(=O)OCC(=O)c1c(N)n(C)c(=O)n(C)c1=O,?,·,-22%,35%,6%,50µM*
CC1(C)Cc2cccc(C(=O)Nc3ccc(F)cc3F)c2O1,45%,27%,36%,14%,5%,274%
C[Si](C)(C)C#Cc1ccccc1NC(=S)Nc1ccccc1,·,·,·,·,79µM*,·
CCN1C(=O)/C(=C/C=C2/SCCN2C)SC1=S,-19%[57.1 µM],-8%,9%[11.4 µM],-11%,14%,8.9µM*
CCc1ccc(OCC(O)CN2CCC(CN3C(=O)c4cccc5cccc(c45)C3=O)CC2)cc1 (stereo not given),-11%,9%,?,-34%,50µM*,13%[59 µM]
CCN1CCN(C(=O)CS(=O)Cc2nc(-c3cccc(C)c3)oc2C)CC1 (stereo not given),-5%,·,-17%,45%,-4%,-3%
O=C1C(=O)N(Cc2cccc([N+](=O)[O-])c2)c2ccccc21,-25%,-13%,-16%,-2%,5%,12%[59 µM]
O=C(O)c1ccc(/C=N/N2CCN(C3c4ccccc4-c4ccccc43)CC2)cc1,45µM*,·,-15%[11.4 µM],-5%,?,·
Cc1ccc(C(=O)NC(c2ccco2)c2cc(Cl)c3cccnc3c2O)cc1 (stereo not given),·,·,-10%,·,·,·
O=C(COC(=O)c1ccc(S(=O)(=O)NCc2ccco2)cc1)NC1CCCCCC1,?,·,?,3%,56µM*,?
CCc1ccc(C(=O)c2cn(CC(=O)Nc3cccc(OC)c3)c3ccc(OC)cc3c2=O)cc1,50µM*,-3%,11µM*,3%,·,10µM*
Cn1c(NN)nc2ccccc2c1=O,-23%,-3%,-2%,41%,18µM*,50µM*
Cc1cc(/C=N\NC(=O)CC(=O)NC2CCCCC2)c(C)n1-c1cccc(Cl)c1Cl,?,-5%,?,-23%,4%,-47%[59 µM]
O=C(Cc1ccc(S(=O)(=O)N2CCOCC2)s1)Nc1cc(Cl)ccc1Cl,-39%,-19%,-32%,-11%[57 µM],·,3%[12.7 µM]
CCc1cccc(NC(=O)C(Cc2ccccc2)NS(=O)(=O)c2ccc3c(c2)c(=O)n(C)c(=O)n3C)c1 (stereo not given),?,·,-8%,3%,·,-13%[59 µM]
NC(=O)CSc1nnc(-c2cccs2)n1Cc1ccco1,-4%,0%,-11%,28%,-18%,-8%[12.7 µM]
O=C(O)c1ccc2c(c1)C1C=CCC1C(c1cc3c(cc1Br)OCO3)N2 (stereo not given),-34%,-16%,-29%,4%,-5%,-45%
CCc1cc(C(=O)NNC(=S)NCC2CCCO2)cs1 (stereo not given),8%,-8%,-12%,35%,12%,9%
CCOc1ccc(NC(=O)CNS(=O)(=O)c2ccc(Br)s2)cc1,4%,·,-8%,21%,·,-6%[59 µM]

# Screens from PubChem.
